Laboratory results published in PubChem BioAssay (NCI).
The panel holds about 83,000 compounds, 20% with a hit somewhere; the sample as a whole holds those more often.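 Values shown are percent growth following 48 h exposure of cells in 96-well plates to a single concentration of compound; below 10 was considered active.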 The source made the active and inactive calls.

Legend:
Test in all cases: NCI-60 one-dose screen, 48 h (100 = growth as untreated, 0 = no growth, -100 = all killed)
Settings in all cases: 10 µM unless noted
SK-MEL-2 melanoma = test system: SK-MEL-2 melanoma
EKVX NSCLC = test system: EKVX NSCLC
SN12C renal = test system: SN12C renal
TK-10 renal = test system: TK-10 renal
ACHN renal = test system: ACHN renal
A498 renal = test system: A498 renal
CCRF-CEM leukemia = test system: CCRF-CEM leukemia
MOLT-4 leukemia = test system: MOLT-4 leukemia
SR leukemia = test system: SR leukemia
UO-31 renal = test system: UO-31 renal

Measured: growth

c1ccc2nc(N3CCOCC3)c(N3CCCCC3)nc2c1
inactive: SK-MEL-2 melanoma 95.2% | EKVX NSCLC 97.7% | SN12C renal 96.2% | TK-10 renal 98.8% | ACHN renal 103% | A498 renal 78.3% | CCRF-CEM leukemia 93.6% | MOLT-4 leukemia 95.6% | SR leukemia 90.2%

COc1ccc(-c2nnc(N3CCN(C(=O)CN4CCN(c5ccccc5)CC4)CC3)nc2-c2ccc(OC)cc2)cc1
inactive: SK-MEL-2 melanoma 38.1% | EKVX NSCLC 13% | TK-10 renal 55.3% | ACHN renal 26.1% | A498 renal 48%
active: SN12C renal 7.79% | CCRF-CEM leukemia 9.28% | MOLT-4 leukemia -25.7% | SR leukemia -32.5%

COC(=O)c1ccc2c(c1)NC(=O)[C@@H]1CCCN21
inactive: SK-MEL-2 melanoma 95% | EKVX NSCLC 94.1% | SN12C renal 101% | TK-10 renal 127% | ACHN renal 103% | A498 renal 90.4% | CCRF-CEM leukemia 99.5% | MOLT-4 leukemia 84.1% | SR leukemia 81.5%

O=C(CCCCCCCCC(=O)Nc1cccc(C2=NCCN2)c1)Nc1cccc(C2=NCCN2)c1
inactive: SK-MEL-2 melanoma 99.8% | EKVX NSCLC 105% | SN12C renal 81.6% | TK-10 renal 92.4% | ACHN renal 112% | A498 renal 93.5% | CCRF-CEM leukemia 98% | MOLT-4 leukemia 89.4% | SR leukemia 65.5%

CCOC(=O)c1c(C)nc2c(c1N)/C(=C/c1cccs1)C(=O)N2Cc1ccccc1
inactive: SK-MEL-2 melanoma 60% | EKVX NSCLC 82% | SN12C renal 73.2% | TK-10 renal 90.1% | ACHN renal 79.7% | A498 renal 70.2% | CCRF-CEM leukemia 29.8% | MOLT-4 leukemia 18.8%
active: SR leukemia 9.76%

O=c1[nH]nc(-c2ccc(Br)cc2)c2sc(NC(=S)Nc3ccc(Cl)cc3)nc12
inactive: SK-MEL-2 melanoma 101% | EKVX NSCLC 89.8% | SN12C renal 109% | TK-10 renal 123% | ACHN renal 102% | A498 renal 100% | CCRF-CEM leukemia 98.4% | MOLT-4 leukemia 105% | SR leukemia 106%

O=C1[C@@H](OS(=O)(=O)CC(F)(F)F)[C@H](c2ccc(F)cn2)N1c1cc2c3ccccc3ccc2c2ccccc12
active: CCRF-CEM leukemia 9.13% | MOLT-4 leukemia 0.0781% | SR leukemia 4.47%
inactive: SK-MEL-2 melanoma 89.9% | EKVX NSCLC 87.6% | SN12C renal 80.7% | TK-10 renal 88.4% | ACHN renal 76.3% | A498 renal 83.6%

CCn1cc(C(=O)O)c(=O)c2cc(F)c(N3CCN(CC(=O)Nc4ccc(/C(C)=N/OC)cc4)CC3)cc21
inactive: SK-MEL-2 melanoma 109% | EKVX NSCLC 95.5% | SN12C renal 101% | TK-10 renal 101% | ACHN renal 103% | A498 renal 92.9% | CCRF-CEM leukemia 105% | MOLT-4 leukemia 96.4% | SR leukemia 82.6%

FC(F)(F)c1ccc2c(Nc3cccc(C4CC(c5ccccc5)=NN4c4ccc(Cl)cc4)c3)ccnc2c1 (stereo not drawn)
active: CCRF-CEM leukemia 3.45% | MOLT-4 leukemia 4.86% | SR leukemia -10.9%
inactive: SK-MEL-2 melanoma 87.2% | EKVX NSCLC 82.6% | SN12C renal 37.7% | TK-10 renal 82.3% | ACHN renal 73.3% | A498 renal 66.3%

C=C(C)[C@@H]1CC[C@]2(C(=O)OCCOCCOCC[P+](c3ccccc3)(c3ccccc3)c3ccccc3)CC[C@]3(C)[C@H](CC[C@@H]4[C@@]5(C)CC[C@H](OC(C)=O)C(C)(C)[C@@H]5CC[C@]43C)[C@@H]12
active: SK-MEL-2 melanoma -75.6% | EKVX NSCLC -74.8% | SN12C renal -89.9% | TK-10 renal -87.1% | ACHN renal -96.7% | A498 renal -94% | CCRF-CEM leukemia -41% | MOLT-4 leukemia -77.9% | SR leukemia -49.2%

O=C(/C(=C/c1ccc([N+](=O)[O-])cc1)SCc1ccccc1)c1ccc(Cl)cc1
inactive: SK-MEL-2 melanoma 84.5% | EKVX NSCLC 72.6% | TK-10 renal 103% | ACHN renal 76.5% | A498 renal 76.5% | MOLT-4 leukemia 13.5%
active: SN12C renal -25.4% | CCRF-CEM leukemia 9.82% | SR leukemia -1.55%

C=C1C(=O)O[C@H]2[C@H]1CC/C(COC(=O)/C=C/c1cccnc1)=C\CC[C@@]1(C)O[C@@H]21
inactive: SK-MEL-2 melanoma 75.2% | EKVX NSCLC 43.4% | SN12C renal 16.8% | TK-10 renal 25.1% | A498 renal 92.4%
active: ACHN renal -11.4% | CCRF-CEM leukemia -7.32% | MOLT-4 leukemia 8.45% | SR leukemia 6.38%

O=S(=O)(O)c1ccc(N=NSc2ccc3ccccc3c2)cc1
inactive: SK-MEL-2 melanoma 92.4% | EKVX NSCLC 99.4% | SN12C renal 107% | TK-10 renal 103% | ACHN renal 95.3% | A498 renal 107% | CCRF-CEM leukemia 89.8% | MOLT-4 leukemia 94.2% | SR leukemia 104%

COC(=O)/C=C1\SC(=Nc2ccc(C(F)(F)F)cc2)N(CCc2c[nH]c3ccccc23)C1=O
active: SK-MEL-2 melanoma -54.1% | EKVX NSCLC -6.54% | SN12C renal -65.1% | TK-10 renal -33.7% | ACHN renal -100% | A498 renal -48.5% | MOLT-4 leukemia -11.4% | SR leukemia -13.7%

C=C1C(=O)O[C@H]2[C@H]1CC/C(COC(=O)n1ccnc1)=C\CC[C@@]1(C)O[C@@H]21
inactive: SK-MEL-2 melanoma 89.4% | EKVX NSCLC 80.9% | SN12C renal 96.2% | TK-10 renal 94.7% | ACHN renal 82.8% | A498 renal 125% | CCRF-CEM leukemia 74.3% | MOLT-4 leukemia 83.4% | SR leukemia 77.5%

COc1ccc([C@H]2[C@@H](F)C(=O)N2c2cc(OC)c(OC)c(OC)c2)cc1F
inactive: SK-MEL-2 melanoma 58.8% | EKVX NSCLC 72.2% | SN12C renal 33.3% | TK-10 renal 64.4% | ACHN renal 32.7% | CCRF-CEM leukemia 13.2% | MOLT-4 leukemia 19.7% | SR leukemia 13.3%
active: A498 renal -5.5%

CCCCn1c(=O)c(/C=C/C(=O)/C=C/c2ccc(O)c(OC)c2)cc2ccc(Cl)cc21
active: CCRF-CEM leukemia 2.91% | MOLT-4 leukemia 8.28% | SR leukemia 3.78%
inactive: SK-MEL-2 melanoma 42.1% | EKVX NSCLC 40.1% | SN12C renal 12.3% | TK-10 renal 54.2% | ACHN renal 19.9% | A498 renal 77.6%

CC(=O)c1ccc(NC(=O)CSc2nnc(-c3cc(-c4ccc(Cl)cc4)nc4ccccc34)o2)cc1
inactive: SK-MEL-2 melanoma 87.3% | EKVX NSCLC 97.3% | SN12C renal 37.9% | TK-10 renal 83.7% | ACHN renal 89.8% | A498 renal 105% | MOLT-4 leukemia 66.6%
active: SR leukemia 0.55%

Nc1ccc(C2=NN(C(=O)c3cc(-c4ccc(Cl)cc4)nc4ccccc34)C(c3ccccc3)C2)cc1 (stereo not drawn)
inactive: SK-MEL-2 melanoma 37.1% | EKVX NSCLC 40.4% | SN12C renal 51.2% | TK-10 renal 58.5% | ACHN renal 51.5% | A498 renal 30% | CCRF-CEM leukemia 24.1% | MOLT-4 leukemia 41.2% | SR leukemia 25.9%

N#Cc1ccc(Oc2ccc3ccc(=O)oc3c2)cc1
inactive: SK-MEL-2 melanoma 135% | EKVX NSCLC 110% | SN12C renal 105% | TK-10 renal 116% | ACHN renal 98.2% | A498 renal 99% | CCRF-CEM leukemia 101% | MOLT-4 leukemia 100% | SR leukemia 82.9%

Oc1c(CCl)cc(Cl)cc1Cc1cc(Cl)cc(Cc2cc(Cl)cc(CCl)c2O)c1O
active: SN12C renal 8.92% | A498 renal -4.67%
inactive: EKVX NSCLC 21% | UO-31 renal 32% | TK-10 renal 17.7% | ACHN renal 22.7% | CCRF-CEM leukemia 13.5% | MOLT-4 leukemia 21% | SR leukemia 40.8%

COc1cc(-c2cn(-c3ccc(Cl)c(Cl)c3)c(=O)[nH]2)cc(OC)c1OC
inactive: SK-MEL-2 melanoma 97% | EKVX NSCLC 95.3% | SN12C renal 87.5% | TK-10 renal 94.7% | ACHN renal 96.5% | A498 renal 110% | MOLT-4 leukemia 85.1% | SR leukemia 31%

CC(C)(C)c1nn(-c2ccccc2)c2c1COCN2Cc1ccc(Cl)cc1
inactive: SK-MEL-2 melanoma 94.1% | EKVX NSCLC 98.8% | SN12C renal 96.7% | TK-10 renal 117% | ACHN renal 89.1% | A498 renal 85.1% | CCRF-CEM leukemia 64.5% | MOLT-4 leukemia 68.1% | SR leukemia 47.2%

C=CCn1c(SCC(=O)Nc2ccc(C(=O)/C=C/c3cc(OC)c(OC)c(OC)c3)cc2)nnc1-c1ccc(Cl)cc1
active: CCRF-CEM leukemia 6.62% | MOLT-4 leukemia 7.87% | SR leukemia 3.83%
inactive: SK-MEL-2 melanoma 26.3% | EKVX NSCLC 21.6% | SN12C renal 27.9% | TK-10 renal 35.9% | ACHN renal 37.4% | A498 renal 15.6%

CCCCOc1nc2ccc(C)cc2cc1/C=C/C(=O)/C=C/c1ccc2c(c1)OCO2
inactive: SK-MEL-2 melanoma 69.6% | EKVX NSCLC 102% | SN12C renal 89.2% | TK-10 renal 113% | ACHN renal 103% | A498 renal 106% | CCRF-CEM leukemia 75.9% | MOLT-4 leukemia 81.5% | SR leukemia 42.9%

O=C(O)c1cc(N=Nc2ccc(-c3ccc(N=Nc4c(S(=O)(=O)O)cc5ccc(Nc6ccccc6)cc5c4O)cc3)cc2)ccc1O
inactive: SK-MEL-2 melanoma 93.8% | EKVX NSCLC 101% | SN12C renal 98.7% | TK-10 renal 106% | ACHN renal 102% | A498 renal 99.4% | CCRF-CEM leukemia 101% | MOLT-4 leukemia 97.9% | SR leukemia 105%

O=[N+]([O-])c1ccc(N=Nc2c(O)c(N=Nc3cc([N+](=O)[O-])cc([N+](=O)[O-])c3O)cc(N=Nc3cc(S(=O)(=O)O)cc4cc(S(=O)(=O)O)cc(O)c34)c2O)cc1
inactive: SK-MEL-2 melanoma 100% | EKVX NSCLC 102% | SN12C renal 101% | TK-10 renal 98.6% | ACHN renal 101% | A498 renal 107% | CCRF-CEM leukemia 97.2% | MOLT-4 leukemia 86.7% | SR leukemia 86.1%

O=C1C(Cl)=C(NCCCN(CCCNC2=C(Cl)C(=O)c3ccccc3C2=O)C2=C(Cl)C(=O)c3ccccc3C2=O)C(=O)c2ccccc21
active: SN12C renal 4.16% | SR leukemia 2.55%
inactive: SK-MEL-2 melanoma 79.4% | EKVX NSCLC 80% | TK-10 renal 146% | ACHN renal 74.6% | A498 renal 100% | MOLT-4 leukemia 31.6%
